Assay results published in PubChem BioAssay (Tox21).
Inconclusive results are not listed. Active and inactive are the calls of the source. Unless noted, calls come from the whole dose curve; as a rule, active = well fitted curve in the direction sought with a large enough effect in the repeat runs; inconclusive = weak or mixed curves; inactive = no such curve, though single readings can be large; an effect the other way counts as inactive or inconclusive.

What was measured:
[1] = qHTS assay to identify small molecule agonists of the progesterone receptor (PR) signaling pathway - cell viability counter screen (AID 1346799; calls by dose curve; note: nearly all actives have a fitted effect of over 45% in size)
Procedure, shortened: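 Cytotoxicity measured by CellTiter-Glo luminescence (30 min, RT) in the same wells as the PR beta-lactamase agonist read. Those HEK293T cells had 16 h compound treatment at 37 C in 2% charcoal-stripped FBS medium.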

[2] = qHTS assay to identify small molecule antagonists of the TGF-beta/Smad signaling pathway - cell viability counter screen (AID 1346824); note: nearly all actives have a fitted effect of over 50% in size
Procedure, shortened: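 SBE-bla HEK 293T cells were plated overnight at 37 C, then given compounds in DMSO plus TGF-beta1 (added as 0.25 ng/mL solution) for 5 hr. After the bla read, CellTiter-Glo was added to the same wells and luminescence read after 30 min at room temperature.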

[3] = qHTS assay to identify small molecule agonists of the TGF-beta/Smad signaling pathway - cell viability counter screen (AID 1346829); note: top concentration of the series differs between compounds; nearly all actives have a fitted effect of over 45% in size
Procedure, shortened: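 After overnight seating at 37 C and 5% CO2, reporter cells got compounds for 5 hr and FRET substrate for 2 hr; cell viability then came from CellTiter-Glo luminescence.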

[4] = qHTS assay to identify small molecule agonists of the TGF-beta/Smad signaling pathway (AID 1346859; active = well fitted activation curve with a large enough effect in the signal ratio in the repeat runs, not every such curve was filed as active; the % refers to the signal ratio; note: series mostly up to about 77 µM)
Procedure, shortened: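 Fluorescence (ex 405 nm; em 460 and 530 nm) was read 2 h after LiveBLAzer FRET substrate at RT. The preceding compound treatment of overnight-plated SBE-bla HEK293T cells lasted 5 h at 37 C.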

[5] = target: Thyrotropin-releasing hormone receptor (Homo sapiens) (UniProt P34981); test: qHTS assay to identify small molecule antagonists of the thyrotropin-releasing hormone receptor (TRHR) signaling pathway (AID 1346877; active = well fitted inhibition curve with a large enough effect in the repeat runs, not every such curve was filed as active; note: series mostly up to about 51 µM)
Thyrotropin-releasing hormone receptor (Homo sapiens), sequence (P34981 whole entry, looked up): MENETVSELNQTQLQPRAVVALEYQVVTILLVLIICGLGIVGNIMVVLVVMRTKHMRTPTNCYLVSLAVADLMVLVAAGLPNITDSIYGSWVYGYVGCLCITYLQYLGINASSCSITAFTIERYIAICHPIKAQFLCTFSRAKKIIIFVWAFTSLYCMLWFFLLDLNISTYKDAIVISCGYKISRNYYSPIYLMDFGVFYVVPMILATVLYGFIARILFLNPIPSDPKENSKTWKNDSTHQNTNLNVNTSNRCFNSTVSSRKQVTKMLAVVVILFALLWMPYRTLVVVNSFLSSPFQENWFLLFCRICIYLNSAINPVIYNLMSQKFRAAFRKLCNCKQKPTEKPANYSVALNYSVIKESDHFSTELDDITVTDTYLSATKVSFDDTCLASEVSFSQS
Procedure, shortened: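 Intracellular calcium fluorescence, read kinetically every second over 3 min, reports TRH-evoked signalling in HEK293 cells carrying TRHR. Test compounds were added 5 min ahead of a 1 nM TRH challenge.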

[6] = target: Thyrotropin-releasing hormone receptor (Homo sapiens) (UniProt P34981); test: qHTS assay to identify small molecule agonists of the thyrotropin-releasing hormone receptor (TRHR) signaling pathway (AID 1346891; calls by dose curve; note: series mostly up to about 58 µM)
Procedure, shortened: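 Agonist-mode intracellular calcium readout: kinetic fluorescence over 3 min at 1 s intervals after compound addition to TRHR-HEK293 cells (18 h seeded, 2 h dye-loaded at 37 C). Fifteen concentrations, triplicates.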

[7] = Human pregnane X receptor (PXR) small molecule agonists, qHTS cell viability counter screen (AID 1346977); note: nearly all actives have a fitted effect of over 50% in size
Procedure, shortened: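 Same-well viability read: CellTiter-Fluor added after 23 hr compound exposure, fluorescence measured 1 hr later. Cells were PXR-Luc HepG2 seeded at 2,000/well in 5% charcoal-stripped FBS medium, rested 5 hr before dosing at 37 C.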

[8] = Caspase-3/7 induction in HepG2 cells by small molecules, qHTS assay (AID 1346978); note: nearly all actives have a fitted effect of over 15% in size; note: potency is the fitted concentration of half-maximal effect
Procedure, shortened: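 Wild-type HepG2 cells (2,000/well) were settled 5 h at 37 C, 5% CO2, then exposed to compounds in DMSO for 17 h. Caspase-3/7 activity was read by luminescence 30 min after adding Caspase-Glo 3/7 reagent at room temperature.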

[9] = Caspase-3/7 induction in CHO-K1 cells by small molecules, qHTS cell viability counter screen (AID 1346979); note: nearly all actives have a fitted effect of over 35% in size; note: potency is the fitted concentration of half-maximal effect
Procedure, shortened: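 Cytotoxicity counter screen: CellTiter-Fluor added to compound-treated wild-type CHO-K1 cells at 16 h (37C, 5% CO2), fluorescence measured 1 h later; same wells as caspase-3/7 measurement.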

[10] = Caspase-3/7 induction in CHO-K1 cells by small molecules, qHTS assay (AID 1346980); note: nearly all actives have a fitted effect of over 15% in size
Procedure, shortened: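 Wild-type cells were seeded at 1,500 per well and settled 5 hr at 37 C, 5% CO2, then exposed to DMSO-dissolved compounds for 17 hr. Caspase-Glo 3/7 reagent was added, and luminescence was read after 30min at room temperature.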

[11] = Caspase-3/7 induction in HepG2 cells by small molecules, qHTS cell viability counter screen (AID 1346981); note: series mostly up to about 92 µM; nearly all actives have a fitted effect of over 30% in size
Procedure, shortened: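 HepG2, WT, 2,000 cells/well; 5 hr pre-incubation 37 C/5% CO2; compound pin-transferred from DMSO; 16 hr exposure; CellTiter-Fluor, 1 hr; fluorescence read.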

[12] = target: Nuclear receptor subfamily 1 group I member 2 (Homo sapiens) (UniProt O75469); test: Human pregnane X receptor (PXR) small molecule agonists, qHTS assay (AID 1346982); note: nearly all actives have a fitted effect of over 35% in size; note: potency is the fitted concentration of half-maximal effect
Nuclear receptor subfamily 1 group I member 2 (Homo sapiens), sequence (O75469 whole entry, looked up): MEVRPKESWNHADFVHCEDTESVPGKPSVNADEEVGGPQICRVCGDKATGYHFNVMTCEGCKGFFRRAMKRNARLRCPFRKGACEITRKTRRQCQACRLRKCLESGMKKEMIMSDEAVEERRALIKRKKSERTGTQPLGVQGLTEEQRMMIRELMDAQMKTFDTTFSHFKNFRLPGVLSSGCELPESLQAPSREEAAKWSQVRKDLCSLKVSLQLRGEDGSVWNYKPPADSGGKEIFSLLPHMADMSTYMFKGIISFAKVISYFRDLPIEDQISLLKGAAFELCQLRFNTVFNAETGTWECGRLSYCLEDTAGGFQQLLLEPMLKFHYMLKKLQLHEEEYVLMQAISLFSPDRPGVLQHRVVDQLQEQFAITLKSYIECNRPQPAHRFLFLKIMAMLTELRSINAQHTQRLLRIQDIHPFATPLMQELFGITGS
Procedure, shortened: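 Luciferase signal from ONE-Glo (30 min, room temperature) measured activation of hPXR-driven CYP3A4 reporter expression in PXR-Luc HepG2 cells treated with compounds for 24 hr at 37 C.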

[13] = target: Cytochrome P450 2D6 (Homo sapiens) (UniProt P10635); test: Cytochrome P450 Family 2 Subfamily D Member 6 (CYP2D6) small molecule antagonists: luciferase reporter qHTS assay (AID 1671196); note: nearly all actives have a fitted effect of over 50% in size; note: potency is the fitted concentration of half-maximal effect; for activity change, negative = inhibition: series mostly up to about 120 µM
Cytochrome P450 2D6 (Homo sapiens), sequence (P10635 whole entry, looked up): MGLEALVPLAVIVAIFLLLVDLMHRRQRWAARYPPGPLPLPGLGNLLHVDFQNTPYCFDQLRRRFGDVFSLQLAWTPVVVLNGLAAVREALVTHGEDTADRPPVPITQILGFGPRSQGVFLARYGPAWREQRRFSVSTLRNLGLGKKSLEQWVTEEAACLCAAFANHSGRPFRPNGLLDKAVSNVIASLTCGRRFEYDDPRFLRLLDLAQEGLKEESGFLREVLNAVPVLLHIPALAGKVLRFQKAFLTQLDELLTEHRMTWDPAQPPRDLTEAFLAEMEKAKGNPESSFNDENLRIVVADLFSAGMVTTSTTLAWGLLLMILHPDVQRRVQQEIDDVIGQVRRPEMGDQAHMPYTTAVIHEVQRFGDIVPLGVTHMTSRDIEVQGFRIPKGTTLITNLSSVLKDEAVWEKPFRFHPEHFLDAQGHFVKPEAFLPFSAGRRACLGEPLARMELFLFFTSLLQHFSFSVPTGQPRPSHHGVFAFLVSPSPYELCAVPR
Procedure, shortened: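 Read-out is luminescence from luciferin formed by CYP2D6 turnover of a proluciferin substrate, recorded as relative luminescence units. Reactions ran 1 h at room temperature after NADPH regeneration solution was added.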

[14] = target: Cytochrome P450 2C19 (Homo sapiens) (UniProt P33261); test: Cytochrome P450 Family 2 Subfamily C Member 19 (CYP2C19) small molecule antagonists: luciferase reporter qHTS assay (AID 1671197); note: nearly all actives have a fitted effect of over 65% in size; note: potency is the fitted concentration of half-maximal effect; for activity change, negative = inhibition: series mostly up to about 120 µM
Cytochrome P450 2C19 (Homo sapiens), sequence (P33261 whole entry, looked up): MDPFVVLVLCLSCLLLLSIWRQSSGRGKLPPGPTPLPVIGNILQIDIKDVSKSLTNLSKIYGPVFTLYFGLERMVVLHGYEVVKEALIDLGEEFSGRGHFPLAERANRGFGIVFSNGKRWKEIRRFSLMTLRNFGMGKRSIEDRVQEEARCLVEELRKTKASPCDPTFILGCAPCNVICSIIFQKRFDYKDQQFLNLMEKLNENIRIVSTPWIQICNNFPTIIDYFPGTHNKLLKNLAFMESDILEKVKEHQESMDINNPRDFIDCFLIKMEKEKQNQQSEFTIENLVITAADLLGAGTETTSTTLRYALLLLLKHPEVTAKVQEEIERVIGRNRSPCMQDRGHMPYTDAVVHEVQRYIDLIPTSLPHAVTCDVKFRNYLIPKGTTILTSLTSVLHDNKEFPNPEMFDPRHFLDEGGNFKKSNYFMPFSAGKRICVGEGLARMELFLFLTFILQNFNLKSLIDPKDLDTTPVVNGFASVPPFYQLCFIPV
Procedure, shortened: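 Inhibition of CYP2C19 was scored from loss of luminescence in a P450-Glo proluciferin substrate assay, NADPH-started and run 1 h at 37C, with ketoconazole as positive control.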

[15] = target: Cytochrome P450 1A2 (Homo sapiens) (UniProt P05177); test: Cytochrome P450 Family 1 Subfamily A Member 2 (CYP1A2) small molecule antagonists: luciferase reporter qHTS assay (AID 1671199); note: nearly all actives have a fitted effect of over 50% in size; note: potency is the fitted concentration of half-maximal effect; for activity change, negative = inhibition: series mostly up to about 120 µM
Cytochrome P450 1A2 (Homo sapiens), sequence (P05177 whole entry, looked up): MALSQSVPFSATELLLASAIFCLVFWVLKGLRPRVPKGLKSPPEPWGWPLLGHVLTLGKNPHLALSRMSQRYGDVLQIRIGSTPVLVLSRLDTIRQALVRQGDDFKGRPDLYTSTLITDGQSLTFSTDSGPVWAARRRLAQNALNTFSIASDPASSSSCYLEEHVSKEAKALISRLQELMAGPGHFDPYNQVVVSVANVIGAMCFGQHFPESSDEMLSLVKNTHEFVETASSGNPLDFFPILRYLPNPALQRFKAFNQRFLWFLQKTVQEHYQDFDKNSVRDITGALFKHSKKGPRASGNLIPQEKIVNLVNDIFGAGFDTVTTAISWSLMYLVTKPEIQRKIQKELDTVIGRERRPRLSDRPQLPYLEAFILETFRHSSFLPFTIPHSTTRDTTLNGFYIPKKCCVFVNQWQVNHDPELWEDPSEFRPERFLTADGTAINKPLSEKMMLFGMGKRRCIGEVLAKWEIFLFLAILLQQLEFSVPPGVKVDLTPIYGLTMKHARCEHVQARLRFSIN
Procedure, shortened: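 P450-Glo CYP1A2, 1536-well qHTS: enzyme/proluciferin substrate + cpd (DMSO), 10 min RT; NADPH regen, 1 h RT; detection reagent, 20 min; luminescence, RLU.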

[16] = target: Voltage-gated inwardly rectifying potassium channel KCNH2 (Homo sapiens) (UniProt Q12809); test: Human Ether-a-go-go-Related Gene (hERG) channel small molecule antagonists: fluorescence cell-based qHTS assay (AID 1671200)
Voltage-gated inwardly rectifying potassium channel KCNH2 (Homo sapiens), sequence (Q12809 whole entry, looked up): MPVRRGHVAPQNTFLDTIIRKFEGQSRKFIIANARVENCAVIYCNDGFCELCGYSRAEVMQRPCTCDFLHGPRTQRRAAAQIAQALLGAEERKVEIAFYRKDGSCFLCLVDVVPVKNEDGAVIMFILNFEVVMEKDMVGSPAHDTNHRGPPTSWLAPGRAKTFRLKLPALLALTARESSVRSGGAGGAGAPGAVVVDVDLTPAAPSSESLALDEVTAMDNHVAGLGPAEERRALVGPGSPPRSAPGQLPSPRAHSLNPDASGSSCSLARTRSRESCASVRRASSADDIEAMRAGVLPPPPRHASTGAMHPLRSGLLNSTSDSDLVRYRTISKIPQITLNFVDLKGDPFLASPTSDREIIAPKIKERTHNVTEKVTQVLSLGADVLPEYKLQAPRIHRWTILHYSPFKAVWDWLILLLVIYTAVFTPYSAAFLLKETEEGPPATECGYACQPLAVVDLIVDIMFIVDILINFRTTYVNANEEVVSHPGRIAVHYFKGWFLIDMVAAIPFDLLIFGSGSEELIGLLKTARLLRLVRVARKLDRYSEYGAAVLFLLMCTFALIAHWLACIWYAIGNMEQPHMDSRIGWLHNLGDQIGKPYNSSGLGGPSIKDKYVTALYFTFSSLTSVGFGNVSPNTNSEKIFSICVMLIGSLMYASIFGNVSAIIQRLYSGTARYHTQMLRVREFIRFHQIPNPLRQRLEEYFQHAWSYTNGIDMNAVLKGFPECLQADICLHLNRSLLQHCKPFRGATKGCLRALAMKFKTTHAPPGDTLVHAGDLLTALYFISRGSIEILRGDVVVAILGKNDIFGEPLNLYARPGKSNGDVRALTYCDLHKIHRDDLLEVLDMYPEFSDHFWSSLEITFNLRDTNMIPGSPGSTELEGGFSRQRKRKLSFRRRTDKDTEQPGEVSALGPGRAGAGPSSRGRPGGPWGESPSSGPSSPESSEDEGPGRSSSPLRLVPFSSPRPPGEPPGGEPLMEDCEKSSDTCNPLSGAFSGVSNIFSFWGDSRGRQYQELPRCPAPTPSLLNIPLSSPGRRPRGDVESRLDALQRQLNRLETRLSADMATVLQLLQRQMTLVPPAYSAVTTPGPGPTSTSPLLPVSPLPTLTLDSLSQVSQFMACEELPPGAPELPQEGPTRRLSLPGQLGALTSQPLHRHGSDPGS
Procedure, shortened: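 Thallium flux as potassium surrogate: FluxOR II dye loaded 1 h at room temperature into hERG-expressing U2OS cells, then stimulus buffer added after 10 min. Kinetic 480 nm excitation/540 nm emission read, 2 min.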

[17] = target: Cytochrome P450 2C9 (Homo sapiens) (UniProt P11712); test: Cytochrome P450 Family 2 Subfamily C Member 9 (CYP2C9) small molecule antagonists: luciferase reporter qHTS assay (AID 1671198); note: nearly all actives have a fitted effect of over 50% in size; note: potency is the fitted concentration of half-maximal effect; for activity change, negative = inhibition: series mostly up to about 120 µM
Cytochrome P450 2C9 (Homo sapiens), sequence (P11712 whole entry, looked up): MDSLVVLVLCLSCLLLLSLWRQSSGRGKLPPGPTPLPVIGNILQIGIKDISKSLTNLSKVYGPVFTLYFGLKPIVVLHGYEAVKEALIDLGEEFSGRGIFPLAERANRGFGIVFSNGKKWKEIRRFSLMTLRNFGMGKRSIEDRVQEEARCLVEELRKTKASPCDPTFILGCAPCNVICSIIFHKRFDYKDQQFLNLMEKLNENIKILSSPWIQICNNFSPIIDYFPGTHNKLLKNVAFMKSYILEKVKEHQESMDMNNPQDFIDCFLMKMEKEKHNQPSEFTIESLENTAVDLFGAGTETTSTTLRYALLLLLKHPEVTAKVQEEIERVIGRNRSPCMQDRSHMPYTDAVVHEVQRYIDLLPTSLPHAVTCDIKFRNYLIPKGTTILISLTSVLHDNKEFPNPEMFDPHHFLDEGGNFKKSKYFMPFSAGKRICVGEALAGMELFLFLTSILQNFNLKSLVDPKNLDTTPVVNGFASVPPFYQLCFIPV
Procedure, shortened: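 CYP2C9 activity was measured with a P450-Glo proluciferin substrate. Enzyme–substrate mix was held with compound for 10 min at room temperature, then NADPH regeneration solution was added for 1 h at 37C. Luciferin product was read as luminescence.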
% is set by controls: 0 for no effect and ±100 for the full control effect.

CCCCNc1ccc(NCCCC)c2c1C(=O)c1ccccc1C2=O
active: Potency [9] 13 µM | Potency [15] 3.79 µM
inactive: activity change, negative = cytotoxicity [1] -18.3% [at 19 µM] | viability change, negative = cytotoxic [2] 4.33% [at 15.8 µM] | activity change, negative = cytotoxicity [3] 2.74% [at 15.8 µM] | activation [4] 0.206% [at 15.8 µM] | activity, negative = inhibition [5] 0.3% [at 10.5 µM] | activation [6] -0.167% [at 11.8 µM] | activity change, negative = cytotoxicity [7] -9.38% [at 19 µM] | caspase activation [8] -1.98% [at 19 µM] | caspase-3/7 activation [10] 2.79% [at 19 µM] | activity change, negative = cytotoxicity [11] -16.6% [at 19 µM] | activation [12] 2.95% [at 19 µM] | activity change, negative = inhibition [13] 0.95% [at 23.6 µM] | activity change, negative = inhibition [14] -5.26% [at 23.6 µM] | activity change, negative = inhibition [16] -6.35% [at 15.8 µM]

O=C(c1ccccc1)c1ccc(Cl)cc1
active: Potency [9] 61.1 µM | Potency [14] 15.9 µM | Potency [17] 15.9 µM | Potency [15] 5.03 µM
inactive: Potency [1] | Potency [2] | Potency [3] | outcome [4] | Potency [5] | Potency [6] | Potency [7] | Potency [8] | Potency [10] | Potency [11] | Potency [12] | Potency [13] | Potency [16]

CCCCCCCCCCCCS(=O)(=O)Cl
inactive: activity change, negative = cytotoxicity [1] -21.2% [at 19 µM] | viability change, negative = cytotoxic [2] -0.792% [at 15.8 µM] | activity change, negative = cytotoxicity [3] 19.7% [at 15.8 µM] | activation [4] 8.04% [at 15.8 µM] | activity, negative = inhibition [5] -4.31% [at 10.5 µM] | activation [6] 0.0016% [at 11.8 µM] | activity change, negative = cytotoxicity [7] 2.87% [at 19 µM] | caspase activation [8] -0.157% [at 19 µM] | activity change, negative = cytotoxicity [9] 5.87% [at 19 µM] | caspase-3/7 activation [10] -1.07% [at 19 µM] | activity change, negative = cytotoxicity [11] 3.84% [at 19 µM] | activation [12] 2.36% [at 19 µM] | activity change, negative = inhibition [13] -14.2% [at 23.6 µM] | activity change, negative = inhibition [14] -3.93% [at 23.6 µM] | activity change, negative = inhibition [17] -14.1% [at 23.6 µM] | activity change, negative = inhibition [15] 5.89% [at 23.6 µM]

N#Cc1ccc(C/C(=N/NC(=O)Nc2ccc(OC(F)(F)F)cc2)c2cccc(C(F)(F)F)c2)cc1
inactive: Potency [1] | Potency [2] | Potency [3] | outcome [4] | Potency [5] | Potency [6] | Potency [7] | Potency [8] | Potency [10] | Potency [11]
active: Potency [12] 54.5 µM | Potency [13] 39.9 µM | Potency [14] 12.6 µM | Potency [17] 22.4 µM | Potency [15] 25.2 µM

O=C(NCc1ncc(C(F)(F)F)cc1Cl)c1c(Cl)cccc1Cl
inactive: Potency [1] | Potency [2] | Potency [3] | outcome [4] | Potency [5] | Potency [6] | Potency [7] | Potency [9] | Potency [11] | Potency [17] | Potency [16]
active: Potency [8] 19.3 µM | Potency [12] 1.22 µM | Potency [13] 2.83 µM | Potency [14] 20 µM | Potency [15] 31.7 µM

N#CCCOCCC#N
inactive: Potency [1] | Potency [2] | Potency [3] | outcome [4] | Potency [5] | Potency [6] | Potency [7] | Potency [8] | Potency [9] | Potency [10] | Potency [11] | Potency [12] | Potency [13] | Potency [14] | Potency [17] | Potency [15] | Potency [16]

CC1CCC(C(C)(C)O)CC1 (stereo not drawn)
inactive: Potency [1] | Potency [2] | Potency [3] | outcome [4] | Potency [5] | Potency [6] | Potency [7] | Potency [8] | Potency [9] | Potency [10] | Potency [11] | Potency [12] | Potency [14] | Potency [17] | Potency [15] | Potency [16]
